# Among all 52,000 compounds or so, about 4,300 (8.3%) were called active. Shown is part of a subset that was picked to be rich in actives. A number with no mark means an inactive call. Rule as the data show it: active = survival mostly below about 52% (no sharp cut-off); inactive = mostly above about 56%.
# System: DeltatarO mutant
# Experiment: growth inhibition of S. aureus wild type versus tarO mutant, primary screen, teichoic acid synthesis inhibitors, RN4220, OD600 (AID 463173)
# Details: OD600, 18 h, stronger effect = lower value, screened at 18.75 µg/mL (by protocol)
row,SMILES,survival
1,COc1cccc(C(=O)NCC(c2ccc(N(C)C)cc2)N2CCc3ccccc32)c1 (centres undefined),144%
2,CC(=O)Nc1ccc(NS(=O)(=O)c2c(C)nc3sccn3c2=O)cc1,61%
3,CCCCOc1cccc(C(=O)N(Cc2ccc(N(C)C)cc2)C2CCS(=O)(=O)C2)c1 (centres undefined),56%
4,CCN1CCCC1CNCC(=O)NC1(C)C2CCC(C2)C1(C)C (centres undefined),100%
5,COc1ccc(OC)c(NC(=O)c2cn3c4c(ccc(Cl)c4c2=O)OC(C)C3)c1 (centres undefined),87%
6,COc1ccc(-c2nc3ccccc3o2)cc1NC(=O)COc1c(C)cc(Cl)cc1Cl,67%
7,O=C(NCCCN1CCCC1)c1ccccc1Cl,86%
8,Cn1c(SCc2ccccc2)nnc1-c1ccccc1,93%
9,COc1ccc(NC(=O)CSc2nnc(NC(=O)Nc3ccccc3)s2)c(OC)c1,47% (active)
10,CC(=O)c1ccc(NC(=O)c2nc(-c3ccc(C)cc3)n3c2CCCCC3)cc1,58%
11,COc1ccc2oc(-c3ccc(C)c(NC(=O)c4ccc(-c5ccccc5[N+](=O)[O-])o4)c3)nc2c1,42% (active)
12,O=C(O)c1cccnc1SCc1cccc(Cl)c1,79%
13,CCCC(c1nnnn1CC1CCCO1)N(Cc1cccs1)Cc1cc2ccc(C)c(C)c2[nH]c1=O (centres undefined),71%
14,Cc1cc(NC(=O)OC2CCCC2)ccc1NC(=O)OC1CCCCC1,75%
15,CN1CCN(C(=O)C(=O)Nc2c3c(nn2-c2cccc(Cl)c2)CSC3)CC1,76%
16,Cc1ccc(C)c(OCC(=O)Nc2ccc(S(=O)(=O)Nc3onc(C)c3C)cc2)c1C,165%
17,CCOC(=O)c1c(-c2ccc(C)cc2)csc1NC(=O)c1nc(SC(C)C)ncc1Cl,61%
18,O=C(NCc1ccc2c(c1)CCN2C(=O)c1ccccc1)c1cc2ccccc2[nH]1,6% (active)
19,Clc1cc2c(cc1C=Nc1ccc(N3CCOCC3)cc1)OCO2,83%
20,Cc1cc(NC(=O)c2cc(-c3ccc(Cl)cc3)on2)nn1Cc1ccc(Cl)cc1,140%
21,COc1ccc(Cn2c(=O)n(-c3ccc(C)cc3)c(=O)c3c2c2cc(C)ccc2n3C)cc1,100%
22,CC(=O)Nc1cccc(NC(=O)Cc2csc(COc3cccc(C)c3)n2)c1,89%
23,Cc1ccc(C)c(N2CCN(C(=O)c3cc(C)nc4c3c(C)nn4-c3cccc(F)c3)CC2)c1,8% (active)

row,SMILES,survival
1,COc1ccc(-c2nc3ccccc3o2)cc1N,72%
2,Cc1ccc2c(=O)cc(C(=O)Nc3ccc(S(=O)(=O)N(C)c4ccccc4)cc3)oc2c1C,50% (active)
3,COc1cc(/C=C/c2nc(C#N)c(NC3CCCCC3)o2)cc(OC)c1OC,32% (active)
4,CC(C)OCCCNC(=O)CN1C(=O)COc2ccc(S(=O)(=O)N3CCOCC3)cc21,79%
5,CCOC(=O)c1ccc(NC(=O)CCC(=O)N2Cc3ccccc3Oc3ncccc32)cc1,92%
6,COc1cccc(/C=C(\C#N)C(=O)Nc2ccc(NC(C)=O)cc2)c1OC,89%
7,CCCCOc1ccc(C(=O)OCC2CCCN3CCCCC23)cc1OC (centres undefined),107%
8,Nc1nonc1-c1nc2ccccc2n1CC(=O)Nc1ccc(F)cc1,169%
9,O=C(O)c1cccc(Nc2ncnc3ccc(Br)cc23)c1,119%
10,O=C(Nc1nnc(S(=O)(=O)N2CCc3ccccc32)s1)c1cccc(Cl)c1,1% (active)
11,N#C/C(=C\c1ccc(F)cc1)c1nc(-c2ccc(-c3ccccc3)cc2)cs1,69%
12,CN(C)CCCNc1cn[nH]c(=O)c1Cl,93%
13,COc1cccc(CNC(=O)c2nn(C)c3c2CSc2ccccc2-3)c1,75%
14,CN(C)CCN(Cc1ccccc1)S(=O)(=O)c1ccc(-c2cc(C(F)(F)F)on2)s1,87%
15,O=S(=O)(c1ccccc1)c1nc(-c2ccc(Cl)cc2Cl)oc1N1CCCCCC1,49%
16,CCOCCCNC(=O)c1cc2c(=O)n(C)c3ccccc3c2n1C,86%
17,COCCNC(=O)CCc1c(C)n(C)c2cc(-c3cc(OC)c(OC)c(OC)c3)nn2c1=O,25% (active)
18,CC1CCN(CC(=O)O)CC1,99%
19,CCN1CCN(C(=O)c2cnn(-c3cccc(C)c3)c2C2CCN(C(=O)OC(C)(C)C)CC2)CC1,89%
20,CCc1ccccc1NC(=O)Cn1c(=O)n(CCc2ccccc2)c(=O)c2ccccc21,89%
21,CCc1nn(CCCC(=O)NCc2cc(Br)ccc2OC)c(=O)c2cc3occc3n12,46% (active)
22,Cc1cccc(OCCn2nnc3sc4c(c3c2=O)CCCC4)c1,65%
23,CCOc1ccc(CCNC(=O)c2cc3c(=O)n(C)c4ccccc4c3s2)cc1OCC,56%

row,SMILES,survival
1,Cc1ccc(NS(=O)(=O)c2ccc3c4c(cccc24)C(=O)N3)c(C)c1,58%
2,O=C(COc1ccc(Cl)cc1)Nc1nnc(S(=O)(=O)N2CCc3ccccc32)s1,6% (active)
3,Cc1ccc(NC(=O)CN2C(=O)COc3ccc(S(=O)(=O)N4CCOCC4)cc32)cc1N(C)C,99%
4,O=C(c1ccccc1Cl)N1CCCC(c2nc3c(nnn3Cc3ccc(F)cc3F)c(=O)[nH]2)C1 (centres undefined),56%
5,COc1ccc(C(=O)NCC(c2ccco2)S(=O)(=O)c2ccccc2)cc1 (centres undefined),-4% (active)
6,Cc1cc(C)c(NC(=O)Cn2nnc(S(=O)(=O)c3ccc(C)c(C)c3)c2N)c(C)c1,96%
7,O=C(Nc1ccc(O)cc1)c1cccc(S(=O)(=O)N2CCOCC2)c1,77%
8,CCc1ccc2occ(CC(=O)Nc3sc4c(c3C(=O)OC)CCC4)c2c1,70%
9,CC(=O)N(Cc1cccnc1)Cc1cc2cc3c(cc2[nH]c1=O)OCCO3,84%
10,Cc1cccc(N(C)c2ccc3cc(S(=O)(=O)N4CCCC4)ccc3n2)c1,96%
11,Cc1cc(=O)n(Cc2ccccc2)c2c1c(C)nn2C,20% (active)
12,Cc1ccc(CNC(=O)C(C)n2c(=O)cc(-c3ccccc3)c3c(C)nn(C)c32)cc1 (centres undefined),80%
13,COc1ccc(-n2ccnc(NCc3cccs3)c2=O)cc1OC,85%
14,COc1ccccc1CNc1ncnc2c1c(-c1ccccc1)cn2-c1ccc(Br)cc1,80%
15,O=C(NCc1cccc(Cl)c1)c1cc2c(s1)-c1ccccc1OC2,50%
16,Cc1ccc(Cl)cc1N1CCN(C(=O)c2ccc(CS(=O)(=O)c3ccccc3C)o2)CC1,50%
17,CC(Oc1ccccc1)C(=O)Nc1ccc(OCc2cc(=O)n3ccsc3n2)cc1 (centres undefined),76%
18,CCOC(=O)Cn1c(=O)oc2cc(S(=O)(=O)N3CCN(c4cccc(Cl)c4)CC3)ccc21,65%
19,CCOC(=O)c1cnc2c(ccc3ccccc32)c1Nc1ccc(N(C)C)cc1,0% (active)
20,COc1ccccc1NC(=O)c1cc(C2CC2)nc2c1c(C)nn2-c1ccc(C)cc1,98%
21,CCCCc1nc2ccccc2n1CC(=O)N(COCC)c1c(C)cccc1CC,-12% (active)
22,COC(=O)c1c(NC(=O)c2nc(SCc3ccc(F)cc3)ncc2Cl)sc2c1CCCC2,47%
23,CCc1ccccc1NC(=O)Cn1ccn(-c2cc(C)cc(C)c2)c(=O)c1=O,67%

row,SMILES,survival
1,COc1cc2c(cc1OC)C(COc1ccc(C(C)C)cc1)N(C(=O)COc1ccccc1)CC2 (centres undefined),101%
2,Cc1ccc(CN(C(=O)COc2ccc(C(C)C)cc2)C2CCS(=O)(=O)C2)o1 (centres undefined),87%
3,CCC(=O)C1=C(c2ccc(F)cc2)N(C(=O)CC)n2cnnc2S1,128%
4,N#CCNC(=O)c1cccc(I)c1,89%
5,Cc1nn(-c2ccccc2)c(-n2cccc2)c1C(=O)NCCc1ccc(Cl)cc1,4% (active)
6,O=C(Nc1ccc(C(=O)OCc2cc(=O)n3ccsc3n2)cc1)c1cccc(F)c1,102%
7,COc1cccc(NC(=O)CSc2cc(C)c3ccccc3n2)c1,72%
8,NC(=O)Cn1cc(F)c(=O)[nH]c1=O,87%
9,Cc1cc(C)cc(NC(=O)Nc2cccs2)c1,26% (active)
10,O=c1c2oc3ccccc3c2n(Cc2cccc(C(F)(F)F)c2)c(=O)n1Cc1ccc2c(c1)OCO2,108%
11,COc1ccc(-n2c(-c3ccco3)nc3c(cnn3-c3ccc(C)cc3)c2=O)cc1,73%
12,Cc1cccc(-c2nc3c4ccccc4nc(NCc4ccc(Cl)cc4)n3n2)c1,44% (active)
13,Cc1c(Cl)cccc1N1CC(c2nc3ccccc3n2Cc2ccccc2F)CC1=O (centres undefined),41%
14,CC(NC(=O)c1ccc(NC(=O)c2nsc3ccccc23)cc1)c1ccccc1 (centres undefined),84%
15,CC1=C(C(=O)Nc2cc(C)ccc2C)C2(CCCCCC2)OC1=O,89%
16,CCn1c2ccccc2c2cc(C3C(C#N)=C(N)Oc4n[nH]c(C(C)C)c43)ccc21 (centres undefined),3% (active)
17,CS(=O)(=O)c1ccc2nc(NC(=O)c3ccccc3)sc2c1,81%
18,COc1ccc(NC(=O)C(C)N2CCN(C)CC2)cc1 (centres undefined),86%
19,CCCCC(=O)OC1=C(C(=O)c2ccccc2)N(CCC)S(=O)(=O)c2ccccc21,18% (active)
20,COc1ccc(CNC(=O)CCc2c(C)nc3c(c2C)c(=O)n(C)c(=O)n3C)cc1,115%

# Source: PubChem BioAssay AID463173 (ICCB-Longwood Screening Facility, Harvard Medical School, 2010)
